Structures can show the parent of a compound that is named as a salt.
What follows are compounds tested on Drosophila S2 cl14 SmoIP sensor cells (assay: normalized SmoIP GFP fluorescence (untreated unstimulated = 0%, untreated Hh-stimulated = 100%); higher = more Smo activation sensor fluorescence). Conditions: stimulation: mock conditioned medium (-Hh); compound concentration: 2 uM; 24 h.
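Also: flow cytometry read-out as median GFP intensity of gated cells, compounds added 30 min before Hh-conditioned or mock medium, mock-treated cells serving as unstimulated baseline.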

SMILES	normalized SmoIP GFP fluorescence
O=C(Nc1ccc(OC(F)(F)F)cc1)c1sccc1NCc1ccnc2ccccc12	9.86%
C=CC(=O)Nc1cccc(Oc2nc(Nc3ccc(N4CCN(C)CC4)cc3)ncc2Cl)c1	11%
CC(C)CCNC(=O)C(CC(C)C)NC(=O)C1OC1C(=O)O (stereo unspecified) [loxistatin-acid-e-64c]	34.9%
Nc1ccc(C(=O)Nc2cccc(-c3nc(N4CCOCC4)c4oc5ncccc5c4n3)c2)cn1	5.45%
CS(=O)(=O)c1ccc(C(=O)Nc2ccc(Cl)c(-c3ccccn3)c2)c(Cl)c1	36.8%
COc1nc(C)cnc1NS(=O)(=O)c1cccnc1-c1ccc(-c2nnco2)cc1 [Zibotentan(ZD4054)]	-1.13%
C=CC(=O)Nc1cccc(Sc2nc(Nc3ccc(N4CCN(C)CC4)cc3)ncc2Cl)c1	36.2%
COc1cc(Nc2nc3ccccc3nc2NS(=O)(=O)c2ccc(NC(=O)c3ccc(C)c(OC)c3)cc2)cc(OC)c1	5.66%
Cc1ccc(-n2nc(C(C)(C)C)cc2NC(=O)Nc2ccc(OCCN3CCOCC3)c3ccccc23)cc1 [BIRB-796-(Doramapimod)]	72.2%
CCNC(=O)c1noc(-c2cc(C(C)C)c(O)cc2O)c1-c1ccc(CN2CCOCC2)cc1	32.9%
COc1cc2/c(=N/c3ccc(Br)cc3F)nc[nH]c2cc1OCC1CCN(C)CC1 [Vandetanib]	60.9%
Cc1cn([C@H]2C=C[C@@H](CO)O2)c(=O)[nH]c1=O [Stavudine]	-2.1%
O=c1cc(-c2cccc3c2Sc2ccccc2S3)oc(N2CCOCC2)c1	2.43%
COc1ccccc1OCC(O)CN1CCN(CC(=O)Nc2c(C)cccc2C)CC1 (stereo unspecified) [Ranolazine-dihydrochloride]	2.97%
NC(=O)Nc1cc(-c2cccc(F)c2)sc1C(=O)N[C@H]1CCCNC1	45%
CN(C)C(=O)c1ccc(S(=O)(=O)c2ccc(NC(=O)[C@@](C)(O)C(F)(F)F)c(Cl)c2)cc1	-2.1%
C[C@]12C=CC(=O)N[C@@H]1CC[C@@H]1[C@@H]2CC[C@]2(C)[C@@H](C(=O)Nc3cc(C(F)(F)F)ccc3C(F)(F)F)CC[C@@H]12 [Dutasteride]	4.26%
C[C@]12CC[C@@H]3c4ccc(O)cc4CC[C@H]3[C@@H]1CCC2=O [Estrone]	5.12%

SMILES	normalized SmoIP GFP fluorescence
COc1cc(Nc2ncc(F)c(Nc3ccc4c(n3)NC(=O)C(C)(C)O4)n2)cc(OC)c1OC [R406(free-base)]	9.32%
CCOC(=O)N1CCC(=C2c3ccc(Cl)cc3CCc3cccnc32)CC1 [Loratadine]	11%
CN1CCN(CCOc2cc(OC3CCOCC3)c3c(Nc4c(Cl)ccc5c4OCO5)ncnc3c2)CC1	10.4%
CC1=C(C(=O)Nc2cc3cn[nH]c3cc2F)C(c2ccc(C(F)(F)F)cc2)CC(=O)N1 (stereo unspecified)	-1.88%
CN(C)CCc1c[nH]c2ccc(Cn3cncn3)cc12 [Rizatriptan-Benzoate(Maxalt)]	-0.265%
Clc1ccc(C2(c3ccc(-c4cn[nH]c4)cc3)CCNCC2)cc1	17.1%
Nc1ncn([C@H]2C[C@H](O)[C@@H](CO)O2)c(=O)n1 [Decitabine]	25.6%
COC(=O)Nc1ccc(-c2nc(N3CCOCC3)c3cnn(C4CCN(C(=O)OC)CC4)c3n2)cc1	-12.5%
O=C(Nc1c[nH]nc1-c1nc2ccc(CN3CCOCC3)cc2[nH]1)NC1CC1	94.8%
COc1c(C)c2c(c(O)c1C/C=C(\C)CCC(=O)OCCN1CCOCC1)C(=O)OC2 [Mycophenolate-mofetil-(CellCept)]	5.98%
CCOC(=O)[C@H]1O[C@@H]1C(=O)N[C@@H](CC(C)C)C(=O)NCCC(C)C [Aloxistatin]	3.51%
OC[C@H]1O[C@@H](c2ccc(Cl)c(Cc3ccc(O[C@H]4CCOC4)cc3)c2)[C@H](O)[C@@H](O)[C@@H]1O	-7.78%
CCOC(=O)[C@H](CCc1ccccc1)N[C@H]1CCc2ccccc2N(CC(=O)O)C1=O [Benazepril-hydrochloride]	1.35%
COc1ccc(-c2nc(N3CCOCC3)c3sc(CN(C)c4ncc(C(=O)NO)cn4)cc3n2)cn1 [cudc-907]	82.3%
Cc1nc(C(=O)NCC(=O)O)c(O)c2ccc(Oc3ccccc3)cc12	11%
C#CCC(Cc1cnc2nc(N)nc(N)c2n1)c1ccc(C(=O)N[C@@H](CCC(=O)O)C(=O)O)cc1 (stereo partly specified) [Pralatrexate(Folotyn)]	13.3%
COc1cc2c(Nc3ccc(NC(=O)c4ccccc4)cc3)ncnc2cc1OCCCN1CCOCC1	6.52%
O=C(c1cc(Cc2n[nH]c(=O)c3ccccc23)ccc1F)N1CCN(C(=O)C2CC2)CC1 [AZD2281(Olaparib)]	1.35%

— the supplement of paper PMC5662767
